PubChem BioAssay AID1445 (SRMLSC, 2008)
Out of some 220,000 compounds screened, about 910 (0.41%) were called active.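 Rule for the calls: active = primary inhibition above the hit cutoff, then over 50% inhibition at one or more dose response concentrations (cut at about 23% in these data, passing the limit was not always enough); inconclusive = conflicting primary data, or primary hits not chosen for dose response; inactive = low primary inhibition, or under 50% at every dose.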 For the sample, actives were picked, then their nearest neighbours and some compounds at random. Measured potencies and affinities stand elsewhere.

Molecular target: Aminopeptidase N (Plasmodium falciparum (isolate 3D7)) (UniProt O96935)
Sequence (O96935 whole entry, looked up): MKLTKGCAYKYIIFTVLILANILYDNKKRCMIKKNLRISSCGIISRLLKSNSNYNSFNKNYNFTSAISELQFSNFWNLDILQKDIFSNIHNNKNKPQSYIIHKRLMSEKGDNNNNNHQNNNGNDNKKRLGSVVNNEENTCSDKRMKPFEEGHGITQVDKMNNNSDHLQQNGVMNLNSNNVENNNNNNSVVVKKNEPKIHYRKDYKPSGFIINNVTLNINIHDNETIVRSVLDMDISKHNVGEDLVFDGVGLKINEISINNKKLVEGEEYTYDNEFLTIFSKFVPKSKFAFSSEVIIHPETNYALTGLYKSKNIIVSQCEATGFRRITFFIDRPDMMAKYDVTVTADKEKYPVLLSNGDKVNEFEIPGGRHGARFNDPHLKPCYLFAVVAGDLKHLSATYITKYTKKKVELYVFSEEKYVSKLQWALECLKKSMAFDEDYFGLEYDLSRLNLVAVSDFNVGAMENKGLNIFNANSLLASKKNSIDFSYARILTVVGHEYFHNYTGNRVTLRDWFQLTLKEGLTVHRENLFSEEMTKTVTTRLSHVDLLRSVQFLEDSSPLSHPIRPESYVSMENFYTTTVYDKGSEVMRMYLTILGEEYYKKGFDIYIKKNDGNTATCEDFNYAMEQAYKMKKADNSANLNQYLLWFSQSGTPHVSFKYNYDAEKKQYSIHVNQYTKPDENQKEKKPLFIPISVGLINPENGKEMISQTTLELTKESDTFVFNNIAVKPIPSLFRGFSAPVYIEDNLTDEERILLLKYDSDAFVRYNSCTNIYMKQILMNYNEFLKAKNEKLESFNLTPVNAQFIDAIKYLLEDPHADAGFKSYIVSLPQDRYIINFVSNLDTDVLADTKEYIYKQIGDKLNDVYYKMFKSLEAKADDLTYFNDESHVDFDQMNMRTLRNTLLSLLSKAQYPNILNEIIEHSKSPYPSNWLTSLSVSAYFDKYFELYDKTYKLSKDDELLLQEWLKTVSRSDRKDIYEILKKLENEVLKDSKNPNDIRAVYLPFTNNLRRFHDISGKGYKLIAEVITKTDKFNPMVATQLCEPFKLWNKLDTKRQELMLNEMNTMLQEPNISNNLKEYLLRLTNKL
Test: P. falciparum M1AAP inhibitors, biochemical, fluorogenic H-Leu-NHMec substrate, 1536-well (AID 1445);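 note: plate controls were DMSO full reaction for no effect and no enzyme background for full effect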
Conditions: recombinant M1AAP, H-Leu-NHMec fluorogenic kinetic assay; at 30 µM, stronger effect = higher value unless noted

Row | SMILES | inhibition
1 | CCn1c(COc2ccc(=O)n(-c3ccccc3)n2)nnc1SCc1ccccc1 | 1.85% (inactive)
2 | COc1ccc(S(=O)(=O)N2CCC(C(=O)Nc3ccc4c(c3)OCCO4)CC2)cc1OC | 1.25% (inactive)
3 | N#CC(C#N)=C1C=CC=CN1/C(=C\c1ccco1)C(=O)c1ccc(-c2ccccc2)cc1 | 18.3% (inactive)
4 | CC1(C)CC(=O)C(/C=N/n2cnc3ccccc3c2=O)=C(O)C1 | 11.3% (inactive)
5 | Cn1c(CSc2nc3ccccc3n2C)nc2ccccc21 | -4.15% (inactive)
6 | Clc1ccc(-c2nn3cnnc3s2)c(Cl)c1 | 0.7% (inactive)
7 | N#Cc1c(-c2ccccc2)nc(SCC(=O)Nc2nnc(C(F)(F)F)s2)[nH]c1=O | 17.8% (inactive)
8 | O=C(NCc1ccc2c(c1)OCO2)C1CC(=O)N(CCc2ccccc2)C1 (centres undefined) | 0.19% (inactive)
9 | O=C(NCc1cccs1)C1CCN(S(=O)(=O)c2cccc3nsnc23)CC1 | 6.27% (inactive)
10 | CCC(C)Sc1nc2c(c(=O)n1C)SC(C)C2 (centres undefined) | 23.5% (active)
11 | O=C(/C=C\c1ccccc1OC(=O)c1ccccc1F)c1cc2ccccc2o1 | 6.93% (inactive)
12 | CCOc1ccc2ncc(S(=O)(=O)c3ccccc3)c(N3CCN(c4ccc(OC)cc4)CC3)c2c1 | 3.98% (inactive)
13 | N=C1/C(=C\c2coc3ccccc3c2=O)C(=O)N=C2SC=CN12 | 52.2% (inactive)
14 | Cc1ccccc1C(=O)NC1CCN(CC(=O)Nc2ccc3c(c2)OCCO3)CC1 | -1.09% (inactive)
15 | COc1ccccc1/C=N/NC(=O)c1cccc(NC(=O)c2ccccc2Cl)c1 | 6.04% (inactive)
16 | CC(=O)Nc1ccccc1C(=O)C(=O)Nc1cccc(C(=O)NCc2ccc(C)cc2)c1 | 2.5% (inactive)
17 | Cc1nc(Cl)sc1C(=O)Nc1ccccc1 | 2.8% (inactive)
18 | C/C(CC(=O)Nc1cccc(C(F)(F)F)c1)=N/NC(=O)C(=O)NCCO | 8.99% (inactive)
19 | CCN(CC)S(=O)(=O)c1ccc(C(=O)Nc2ccc3c(c2)OCCO3)cc1 | 4.24% (inactive)
20 | COc1cccc(Cn2nnc(C(=O)Nc3cc(C)ccc3OC)c2N)c1 | 7.36% (inactive)
21 | CCCOC(=O)c1ccc(Oc2c(-c3ccc(OCC)cc3O)n[nH]c2C)cc1 | -5.24% (inactive)
22 | O=C(Cn1cccc1C(=O)c1ccccc1)NCc1ccccn1 | 4.68% (inactive)
23 | O=C(CCCN1C(=O)S/C(=C\c2ccccc2)C1=O)NNC(=O)c1ccccc1O | -1.57% (inactive)
24 | COc1ccccc1-c1n[nH]c(=S)n1-c1ccccc1 | 2.6% (inactive)

Row | SMILES | inhibition
25 | O=c1sc(/C=N/Nc2ccccc2)c(Cl)n1Cc1ccccc1 | -3.08% (inactive)
26 | CN(C)c1nc(-c2ccc([N+](=O)[O-])cc2)cs1 | 4.18% (inactive)
27 | Cc1cc(C)n(-c2ccc(F)cc2)c(=O)c1C#N | 3.92% (inactive)
28 | Cc1ccc(OCc2ccc(C(=O)Nc3nc4ccccc4n3Cc3ccccc3)o2)c([N+](=O)[O-])c1 | 4.13% (inactive)
29 | Cc1c(C(=O)NCc2ccccn2)oc2ccc(S(=O)(=O)N3CCOCC3)cc12 | -1.02% (inactive)
30 | CC(C)CNS(=O)(=O)c1ccc(CCC(=O)Nc2ccc3c(c2)OCCO3)cc1 | 9.09% (inactive)
31 | CC(=O)Nc1ccc(Nc2nc3ccccc3nc2NS(=O)(=O)c2ccccc2)cc1 | 14.8% (inactive)
32 | Cc1ccc(C(=O)Cn2nnc3ccccc32)cc1C | 5.82% (inactive)
33 | O=C(CCNC(=O)c1ccccc1)N=Nc1c(O)[nH]c2ccccc12 | 14% (inactive)
34 | O=C1NC(=S)N/C1=C/c1cc([N+](=O)[O-])ccc1O | 27.2% (active)
35 | O=C1C(C=Nc2ccccc2O)=C(O)c2ccccc21 | 20.6% (inactive)
36 | CCn1c(NC(=O)c2cccs2)c(-c2cccs2)c(=O)c2ccccc21 | 27% (active)
37 | O=c1oc2c(CN3CCCCC3)c(O)ccc2c2c1CCCCC2 | 42.2% (active)
38 | Cc1cc(NC(=O)CSc2nc(C(C)C)nc3c2c(=O)n(C)c(=O)n3C)no1 | 5.47% (inactive)
39 | CC(C)C(=O)N(c1cc2sc(=O)oc2c2ccccc12)S(=O)(=O)c1cccs1 | 23.3% (active)
40 | Cc1ccnc2nc(C(=O)Nc3ccc(S(=O)(=O)N4CCCC4)cc3)nn12 | -4.02% (inactive)
41 | Cc1cc(C(=O)OCC(=O)NCc2ccc(Cl)cc2)c(C)o1 | -6.7% (inactive)
42 | Cc1oc2c(C)c3oc(=O)c4c(c3cc2c1C)CCCC4 | 4.09% (inactive)
43 | O=C(NCc1cccs1)C(Cc1ccccc1)NS(=O)(=O)c1cccs1 (centres undefined) | 13.3% (inactive)
44 | CC(C)CSc1nc2ccccc2n1CC(N)=O | -7.7% (inactive)
45 | CCOc1cccc(C(=O)NC(=S)Nc2cccnc2)c1 | 6.93% (inactive)
46 | O=C(N/N=C/c1cc(Br)cc(Br)c1O)c1ccncc1 | 36.7% (inactive)
47 | CCC(=O)Nc1ccc(-c2nc3ccccc3c(=O)o2)cc1 | 2.53% (inactive)
48 | O=Cc1c(OCc2ccccc2)ccc2ccccc12 | 16.3% (inactive)

Row | SMILES | inhibition
49 | CC(C)(C)NC(=O)NC(=O)CN1CCN(c2cccc(Cl)c2)CC1 | -0.55% (inactive)
50 | COc1cccc(N2CCN(CC(=O)Nc3nnc(-c4ccccc4)s3)CC2)c1 | -5.75% (inactive)
51 | COc1cc(C=C2C(=O)c3ccccc3C2=O)ccc1O | 12.8% (inactive)
52 | N=C(N)N=Nc1c(O)[nH]c2ccc(Br)cc12 | 10.3% (inactive)
53 | Oc1ccc(-c2nc(=S)[nH][nH]2)cc1 | 44.3% (inactive)
54 | CC(=O)c1sc(-c2ccccc2)cc1NS(=O)(=O)c1ccccc1 | -0.36% (inactive)
55 | COc1cc(O)c(C(CCN2CCCC(C)C2)c2ccc(N(C)C)cc2)c(OC)c1 (centres undefined) | 12.5% (inactive)
56 | Cc1[nH]c2ccccc2c1/C=N/NC(=O)CNC(=O)c1cccs1 | 0.9% (inactive)
57 | COC(=O)c1ccc(C)c(NS(=O)(=O)c2ccc3c(c2)OCCO3)c1 | 9.88% (inactive)
58 | COc1ccc(C2/C=C\CN(Cc3ccco3)CC(=O)N2Cc2ccc(F)cc2)cc1 (centres undefined) | 4.94% (inactive)
59 | Cc1ccc(S(=O)(=O)N2CCCC2C(=O)Nc2ccc(O)cc2)cc1 (centres undefined) | 7.62% (inactive)
60 | CCOC(=O)c1c(C)oc2ccc(NS(=O)(=O)c3cccs3)cc12 | 17.3% (inactive)
61 | CCCCc1cc(=O)oc2cc(OCc3nn[nH]n3)c(Cl)cc12 | 6.21% (inactive)
62 | Cc1cc(=O)oc2c(N)c(O)ccc12 | 8.69% (inactive)
63 | Cc1ccc(CNC(=O)CCNS(=O)(=O)c2ccc(C)cc2)cc1 | 9.63% (inactive)
64 | Cc1ccc(S(=O)(=O)N2c3ccccc3CC2C)cc1 (centres undefined) | 2.44% (inactive)
65 | Cc1cccc(NC(=O)CN2CCSc3ccccc32)c1 | 6.82% (inactive)
66 | Cc1[nH]n(-c2ccccc2)c(=O)c1N=Nc1ccccc1 | 4.86% (inactive)
67 | CCOC(=O)COc1ccc(N)cc1CC(NC(C)=O)(C(=O)OCC)C(=O)OCC | 6.1% (inactive)
68 | Oc1c(Br)cc2oc3c(c2c1CNCc1ccccc1)CCCC3 | 33.9% (active)
69 | Cc1[nH]c(=O)c(C#N)c(C)c1Cc1ccc(Cl)cc1Cl | 4.22% (inactive)
70 | O=C(Cn1cc(C(F)(F)F)ccc1=O)N/N=C/c1ccccc1O | 1.53% (inactive)
71 | NNC(=O)c1cc2c(s1)-c1cc(Cl)ccc1SC2 | 3.34% (inactive)
72 | O=C(Nc1ccc2c(c1)OCCO2)C1CCN(S(=O)(=O)c2ccc3c(c2)OCCO3)CC1 | 9.64% (inactive)

Row | SMILES | inhibition
73 | Cc1ccc(NC(=O)N2CCC(C(=O)NCc3ccccc3)CC2)cc1 | 26.3% (active)
74 | Cc1cc([N+](=O)[O-])ccc1NC(=S)NC(=O)C(c1ccccc1)c1ccccc1 | 9.66% (inactive)
75 | COc1ccc(OC)c(S(=O)(=O)N2CCC(C(=O)NCCc3ccccc3)CC2)c1 | -0.81% (inactive)
76 | NS(=O)(=O)c1ccc(CCNC(=O)c2ccc(Cn3c(=O)[nH]c4ccccc4c3=O)cc2)cc1 | 4.04% (inactive)
77 | NC(=O)Cn1c(-c2nonc2N)nc2ccccc21 | 2.36% (inactive)
78 | Cc1cc(C(=O)Nc2sc3c(c2C#N)CCC3)no1 | 23.7% (active)
79 | CCCC1=[N+](CC(C)=O)CCn2c(C)ccc21 | 6.47% (inactive)
80 | CCCOc1ccc(C(C)=O)cc1CSCCC#N | 11.4% (inactive)
81 | CCCCc1cc(=O)oc2c(CN3CCCC3)c(O)c(Cl)cc12 | 13.1% (inactive)
82 | O=C1c2ccccc2C(=O)N1Cc1nc2ccccc2o1 | 13% (inactive)
83 | Cc1ccc(S(=O)(=O)c2c(C)nn(-c3ccccc3)c2OC(=O)c2ccco2)cc1 | 6.34% (inactive)
84 | O=C(CSc1nnc(Cc2ccccc2)n1C1CCCCC1)N1CCOCC1 | 4.89% (inactive)
85 | CS(=O)(=O)N1CCN(c2ccc(NC(=S)NC(=O)c3ccccc3[N+](=O)[O-])cc2)CC1 | 2.8% (inactive)
86 | Cc1cc(C(=O)Nc2sc3c(c2C#N)CCCC3)no1 | 8.77% (inactive)
87 | COc1ccc(N=C2S/C(=C\c3ccc(OC(C)C(=O)O)c(OC)c3)C(=O)N2CCc2c[nH]c3ccccc23)cc1 (centres undefined) | 31.6% (inactive)
88 | O=Cc1ccc2cccnc2n1 | 3.17% (inactive)
89 | O=C(CSc1nnc(SCc2ccc(Cl)cc2)s1)N/N=C/c1ccccc1C(=O)O | 2.73% (inactive)
90 | O=C(NCCc1c[nH]c2ccccc12)C(=O)NCC1OCCCN1S(=O)(=O)c1ccc(F)cc1 (centres undefined) | 4.14% (inactive)
91 | O=S(=O)(Nc1cccc(S(=O)(=O)N2CCCCCC2)c1)c1ccccc1 | -2% (inactive)
92 | O=C(C1=C(O)C(=O)N(CCc2ccccc2)C1c1cccnc1)c1ccco1 (centres undefined) | 9.09% (inactive)
93 | COCCN(C(=O)CSc1nnc(Nc2ccccc2F)s1)c1c(N)n(Cc2ccccc2)c(=O)[nH]c1=O | 3.95% (inactive)
94 | O=C(c1cccnc1)N1CCN(c2ccccc2Cl)CC1 | -11.5% (inactive)
